CSC inhib: cancer stem cell viability inhibitors, primary screen, luminescence; cancer stem cell-like cells viability; inhibition, % at 7.5 µM; 1.1% of 300,000 active; AID 2717, 2010; in the data active = inhibition above about 75%; inconclusive = no clear call, values can overlap the other calls; tested in HMLE shEcad cells
Mdm2 MdmX PPI: inhibitors of human Mdm2-MdmX association, primary screen, cell-based, luminescence, split luciferase, SaOS-2, uHTS | Protein Mdm4 (Homo sapiens) + E3 ubiquitin-protein ligase Mdm2 (Homo sapiens), … | SaOS-2 split-luciferase Mdm2/MdmX complementation | inhibition, % at 8 µM | 3% of 330,000 active;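 active = inhibition of at least 50% at 8 µM in the primary screen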
PP5 primary: PP5 phosphatase inhibitors, primary screen, biochemical, fluorescence; 0.18% of 320,000 active; inhibition, % at 6.7 µM; purified PP5c, OMFP substrate fluorescence; Serine/threonine-protein phosphatase 5 (Homo sapiens), P53041;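 active = inhibition above the campaign's mean inhibition across all tested compounds plus 3 SD, cut at about 9.5% in these data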;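 note: 0% = DMSO only and 100% = 100 µM cantharidin control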
Target sequence (P53041 whole entry, looked up): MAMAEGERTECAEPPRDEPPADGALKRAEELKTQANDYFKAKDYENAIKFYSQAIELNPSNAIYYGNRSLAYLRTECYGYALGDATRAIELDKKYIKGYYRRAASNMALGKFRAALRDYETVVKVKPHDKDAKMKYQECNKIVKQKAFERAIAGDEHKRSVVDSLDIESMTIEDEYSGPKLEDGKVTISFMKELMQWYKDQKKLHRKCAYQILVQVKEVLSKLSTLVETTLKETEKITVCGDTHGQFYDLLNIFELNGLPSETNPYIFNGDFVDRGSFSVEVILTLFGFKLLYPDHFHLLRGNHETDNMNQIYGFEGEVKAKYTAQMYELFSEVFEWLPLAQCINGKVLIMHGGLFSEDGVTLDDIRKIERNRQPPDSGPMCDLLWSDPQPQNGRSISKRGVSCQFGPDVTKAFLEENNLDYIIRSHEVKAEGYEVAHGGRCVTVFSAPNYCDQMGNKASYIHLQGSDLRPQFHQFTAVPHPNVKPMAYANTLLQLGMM
PP1 counter: PP1-alpha phosphatase inhibitors, primary screen, counter-screen for PP5 inhibitor project, biochemical, fluorescence, OMFP substrate, single point | inhibition, % at 6.7 µM | 0.9% of 320,000 active | AID 2235, 2010 | purified PP1alpha;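 active = inhibition above the mean inhibition of all tested compounds plus 3 SD, computed separately for each screening campaign, cut at about 15% in these data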
Beta apoptosis: inhibitors of cytokine-induced beta cell apoptosis, primary screen, luminescence | AID 435005, 2010 | 0.8% of 300,000 active | protection from apoptosis, % (no concentration beside the values) | INS-1E cytokine-induced death, ATP luminescence, 48 h; percent of positive-control rescue, neutral wells zero;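 active = Every replicate reaches about 75%, or at least half do and their mean reaches it too, limit read from the data; inconclusive = At least half of replicates reach the limit but their mean does not; inactive = Under half of replicates reach the limit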;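 note: 0% = cytokine-treated negative control wells and 100% = positive control rescue; higher means more ATP so stronger rescue from cytokine killing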
Calb FLC: C. albicans growth inhibition with fluconazole, primary screen, CaCi-2 strain, Alamar Blue fluorescence | C. albicans CaCi-2 (fluconazole-resistant clinical isolate) + fluconazole, 48 h | growth inhibition, % (test concentration not listed) | 0.57% of 300,000 active | AID 1979, 2009;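 active = growth inhibition above about 58% in most replicates, limit read from the data, passing the limit was not always enough; inconclusive = exactly half the replicates above a set limit; inactive = most replicates below a set limit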;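 note: all wells also contain fluconazole at 8 µg/ml as a sub-toxic cotreatment; 0% = median of DMSO wells and 100% = median of geldanamycin control wells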
PP1 inh confirm: PP1 phosphatase inhibitors, confirmation, biochemical, fluorescence, OMFP substrate, triplicate | shares compounds with PP1 counter | purified PP1alpha | inhibition, % at 6.7 µM | 52% of 1,900 active;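 active = mean PP1 inhibition above a set limit taken from the earlier primary screen, cut at about 15% in these data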
PP5 inh counter: PP5 phosphatase inhibition by PP1 hits, confirmation, counter-screen for PP1 inhibitor project, biochemical, fluorescence, triplicate; shares compounds with PP1 counter; purified PP5c, OMFP fluorescence; inhibition, % at 6.7 µM; 4% of 1,900 active; AID 2360, 2010;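 active = mean PP5 inhibition over triplicate wells above about 9.5% taken from the earlier PP1 screen, limit read from the data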
Mdm2 MdmX conf: Mdm2-MdmX complex disruptors, retested hits, confirmation, luminescence, single concentration; shares compounds with Mdm2 MdmX PPI; Mdm2-MdmX binding, luminescent assay; inhibition, % at 8 µM; 55% of 10,000 active; AID 489028, 2010; in the data active = inhibition above about 40%
FLuc counter: full-length luciferase signal inhibition, confirmation, counter-screen for Mdm2/MdmX interaction inhibitor project, cell-based, single concentration, SaOS-2. 77% of 6,200 active. shares compounds with Mdm2 MdmX PPI. AID 504607, 2011. inhibition, % at 8 µM. SaOS-2 full-length luciferase counterscreen, luminescence;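 active = mean inhibition at 8 µM reaching about 37%, which flags the compound as non-specific, limit read from the data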;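 note: p53-null SaOS-2 cells with luciferase driven by a doxycycline-inducible promoter; compound on cells about two nights before reading with doxycycline added after day one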
An asterisk follows results filed as active; ? = inconclusive; nt = no result given. An excerpt weighted towards active compounds, which were near 4.9% of everything screened.

SMILES	CSC inhib	Mdm2 MdmX PPI	PP5 primary	PP1 counter	Beta apoptosis	Calb FLC	PP1 inh confirm	PP5 inh counter	Mdm2 MdmX conf	FLuc counter
CCC1=NNc2cccc3c(OC)ccc1c23	nt	62*	5	33*	-4	-5	9	5	24	nt
N#Cc1c(N2CCCC(O)C2)nc(N)c2c(N)nc3c(c12)CC(=O)N3C12CC3CC(CC(C3)C1)C2 (stereo not drawn)	72	90*	14*	19*	13	-2	9	57*	69*	44*
Cc1ccc(-c2nn(-c3ccccc3)c3[nH]c(=O)c(CNCc4ccccc4)cc23)cc1	53	52*	4	27*	-1	7	27*	-3	12	nt
CCCCC(=O)NC(c1ccccc1Cl)c1ccc2cccnc2c1O (stereo not drawn)	99*	80*	3	27*	106*	5	19*	-4	90*	22
O=C(Nc1ncccc1O)c1ccc2c(c1)OCCO2	1	6	0	-6	nt	0	nt	nt	nt	nt
COc1ccc(N(C(=O)Cc2cccs2)C(C(=O)NC2CCCC2)c2ccncc2)cc1OC (stereo not drawn)	-7	17	0	1	-1	-1	nt	nt	nt	nt
COC1CCCN(Cc2cn(C)nc2-c2ccc(Oc3ccccc3)cc2)C1 (stereo not drawn)	-6	6	2	-3	-1	-5	nt	nt	nt	nt
FC(F)(F)c1cc(CCN2CCNC[C@H]2Cc2cccc3ccccc23)cc(C(F)(F)F)c1	?	100*	6	23*	5	2	-2	1	36	75*
CCCCC(=O)NC(c1ccc(C(C)C)cc1)c1ccc2cccnc2c1O (stereo not drawn)	nt	78*	-2	23*	nt	-2	21*	-7	88*	19
COc1cc(F)ccc1S(=O)(=O)N1CCN(c2ccccc2)CC1	-2	-19	0	-71	nt	0	-2	-4	nt	nt
C=C(C)CN(CC)c1nc(N)c2c(N)nc3c(c2c1C#N)CC(=O)N3C12CC3CC(CC(C3)C1)C2	19	84*	3	19*	56	7	15	7	54*	41*
O=C(COc1ccc(Br)cc1)N/N=C1/SCC(=O)N1Cc1ccccc1	-12	30	2	-2	-1	-2	nt	nt	nt	nt
Cc1c(-c2ccc(Cl)cc2)oc(=O)c2c(N)n(-c3ccccc3)nc12	41	86*	1	23*	23	-4	28*	-3	7	nt
O=C(O)c1ccc(/C=C/c2nc3ccccc3c(=O)[nH]2)cc1	4	0	-2	-5	0	nt	nt	nt	nt	nt
Cc1ccc(Nc2c(-c3ccccn3)nc3ccc(C)cn23)cc1	112*	74*	5	71*	97*	?	42*	1	90*	52*
CCOC(=O)N1CCN(S(=O)(=O)c2ccc(C(=O)NNc3nc4c(C)cc(C)cc4s3)cc2)CC1	126*	80*	6	31*	97*	29	19*	-2	70*	48*
CCOC(=O)N1CCN(C(=O)COC(=O)c2ccc(Cl)nc2)CC1	-1	18	nt	nt	0	nt	nt	nt	nt	nt
Oc1c(C(c2ccccc2Cl)N2CCCC2)ccc2cccnc12 (stereo not drawn)	-8	69*	-1	21*	92*	105*	11	0	63*	31
COC(=O)c1ccccc1NC(=O)CN1CCN(C23CC4CC(CC(C4)C2)C3)CC1	-13	22	1	-6	7	19	nt	nt	nt	nt
Cc1cccc(C(=O)OCC(=O)N2CCCC2=O)c1[N+](=O)[O-]	-6	-14	-2	-5	-3	2	nt	nt	nt	nt
Cc1cc(/C=C\c2ccc3cc(N(C)C)ccc3[n+]2C)c(C)n1-c1ccccc1	88*	100*	6	34*	nt	nt	8	4	92*	9
CCN1/C(=C/C(C)=C/c2sc3ccccc3[n+]2CC)Sc2ccccc21	144*	97*	10*	23*	110*	103*	3	10	100*	15
Cc1cc(NC(=O)COC(=O)[C@@H](NS(=O)(=O)c2ccccc2)C(C)C)no1	-1	16	-2	0	-3	-9	nt	nt	nt	nt
CCOC(=O)N1CCN(S(=O)(=O)c2ccc(C(=O)NNc3nc4cc(C)cc(C)c4s3)cc2)CC1	103*	79*	6	19*	84*	-1	26*	1	46*	47*
CCOc1ccc(/C=C2\SC(=S)N(CCC(=O)N(CCO)c3ccccc3)C2=O)cc1	9	65*	5	22*	-40	-6	8	4	17	nt
CCOC(=O)c1cc(-c2csc(Nc3c(C)cc(C)cc3C)n2)on1	11	13	3	2	nt	14	nt	nt	nt	nt
c1ccc(-[n+]2nc(Nc3cccc4ccccc34)sc2-c2c3ccccc3cc3ccccc23)cc1	6	65*	3	31*	117*	nt	30*	1	80*	24
COc1ccc2cc(C(C)C(=O)Nc3cccc(S(=O)(=O)N(C)C)c3)ccc2c1 (stereo not drawn)	-3	34	5	3	nt	-10	nt	nt	nt	nt
O=S(=O)(c1cccc2cccnc12)N1CCCCC1	-1	33	3	0	nt	22	nt	nt	nt	nt
COc1ccccc1CNC(=O)CC12CC3CC(CC(Br)(C3)C1)C2	10	7	-4	-1	-4	6	nt	nt	nt	nt

Screening results from PubChem.
